In PubChem BioAssay AID720518 (National Center for Advancing Translational Sciences (NCATS), 2013):
Inconclusive results are not listed. A number with no mark means an inactive call. The source made the active and inactive calls. The call rests on the fitted dose curve.
Potency means the concentration at half of the fitted maximal effect.

Experiment: qHTS for Inhibitors of Cell Surface uPA Generation: Wild-type Protective Antigen (WT-PrAg) Counterscreen for Cherry-picked Compounds; on activity (protection): 0% is about no effect
Details: cells, WT protective antigen toxicity counterscreen; series mostly up to 115 µM; activity (protection): at the top concentration
For `O=C(NCc1ccc(F)cc1)c1cc(S(=O)(=O)N2CCCCC2)ccc1N1CCOCC1`, the “activity (protection)” value was -0.974%.
For `O=C(C[n+]1ccccc1)Nc1ccccc1C(F)(F)F`, the “activity (protection)” value was 0.0894%.
In the case of `C[N+](C)(C)CCOC(=O)CBr`, the “activity (protection)” value is reported as -0.69%.
With `CCOC(=O)C1=CC[C@@H](c2cc3ccc(OC)cc3n2C)N(S(=O)(=O)c2ccc(C)cc2)[C@H]1C(=O)OCC` the “activity (protection)” value was -1.05%.
With `CC1Cc2nc(SCC(=O)Nc3ccc4c(c3)OCO4)n(-c3ccc(F)cc3)c(=O)c2S1` (stereo not drawn) the “activity (protection)” value was -0.181%.
With `Cc1cccc(N2C(=O)c3cccc(Oc4ccc(Cl)cc4)c3C2=O)c1` the “activity (protection)” value was 0.86%.
For `O=C(Nc1ccc(Cl)cc1)Nc1nnc(-c2ccncc2)s1`, the “activity (protection)” value was -2.16%.
With `CCCCn1c(SCC(=O)Nc2cc(C(F)(F)F)ccc2Cl)nnc1C(CC)N(C)C` (stereo not drawn) the Potency was 58.5 µM (active).
With `O=C(NCc1ccc2c(c1)OCO2)c1ccccn1` the “activity (protection)” value was 0.737%.
In the case of `COc1ccc(Cl)cc1NC(=O)CSc1nc(=O)n(CCN(C)C)c2c1CCCC2`, the “activity (protection)” value is reported as -2.67%.
For `Cc1ccn(CCC(=O)N2CCc3ccccc32)n1`, the “activity (protection)” value was -0.997%.
For `O=C(NCCCn1cccn1)C1CCC(=O)N(Cc2ccccc2F)C1` (stereo not drawn), the “activity (protection)” value was -0.576%.
For `CCOC(=O)C1(CCOc2ccccc2)CCN(Cc2ccc(O)c(OC)c2)CC1`, the “activity (protection)” value was -2.28%.
In the case of `Cc1[nH]c2ccccc2c1C(=O)COC(=O)c1cccc(S(=O)(=O)N2CCCCC2)c1`, the “activity (protection)” value is reported as 1.61%.
With `CCC1(CC)NC(=O)N(CC(=O)OCC(=O)c2cc(C)c(C)cc2C)C1=O` the “activity (protection)” value was -0.796%.
For `CCCN1CCN(CC(=O)Nc2nncs2)CC1`, the “activity (protection)” value was 2.48%.
For `O=C(COC(=O)c1ccc2ncsc2c1)NCc1cccc(Cl)c1`, the “activity (protection)” value was -0.608%.
In the case of `CC(C)(C)C(=O)NCCc1nc2ccccc2n1CC(=O)c1ccc(Cl)cc1`, the “activity (protection)” value is reported as -0.94%.
